Measurements reported in the supplement of paper PMC10681739.

target: RUNX1 (UniProt Q01196); assay: RUNX1 binding intensity (PBM fluorescence) in presence of ETS1, normalised to RUNX1-only experiment (arbitrary fluorescence units); higher = stronger binding; settings: RUNX1 concentration 2 nM; ETS1 concentration 25 nM
Description: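 Cooperative gcPBM on 36-bp genomic probes with neighbouring ETS1 and RUNX1 sites. Recombinant human RUNX1 (2 nM) was incubated alone or with ETS1 (25 nM) and detected with anti-RUNX1 antibody plus Alexa488 secondary. Values are medians over 4 replicate spots; the RUNX1+ETS1 data were normalised to the RUNX1-only data. The probes sit in constant array flanks that are not printed.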
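Also: Full-length recombinant human ETS1 or RUNX1 bound to double-stranded 36-bp genomic probes on microarrays, detected by protein-specific primary antibody and Alexa488 secondary, spot fluorescence as median of four replicate spots.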

RUNX1, sequence (Q01196 whole entry): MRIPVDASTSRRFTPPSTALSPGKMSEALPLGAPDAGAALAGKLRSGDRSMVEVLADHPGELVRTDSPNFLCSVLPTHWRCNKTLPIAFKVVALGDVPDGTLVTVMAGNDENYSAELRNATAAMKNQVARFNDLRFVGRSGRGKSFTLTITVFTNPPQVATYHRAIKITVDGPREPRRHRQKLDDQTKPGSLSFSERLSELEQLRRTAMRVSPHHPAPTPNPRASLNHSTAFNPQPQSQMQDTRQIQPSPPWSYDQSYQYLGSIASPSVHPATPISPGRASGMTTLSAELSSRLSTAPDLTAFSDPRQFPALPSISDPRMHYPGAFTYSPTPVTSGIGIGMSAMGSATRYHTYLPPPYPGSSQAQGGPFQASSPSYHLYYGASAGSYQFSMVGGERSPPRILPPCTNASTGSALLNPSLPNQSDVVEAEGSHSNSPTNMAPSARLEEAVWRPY

How did the RUNX1 binding intensity turn out when CCAGAGGGCGGAAGTGGGAGCTGCGACCGCGCTCCC was run?
The RUNX1 binding intensity was 1880.

With AGGGACTTCCGGTGACCAGAGCACTAGCGCCGCAAA as the sequence, how does the RUNX1 binding intensity read?
The RUNX1 binding intensity was 2070.

Which RUNX1 binding intensity does the source give for GGGGCTGGGAAAGGATGTGGTAAGGGCCAGTCAGTC here?
The RUNX1 binding intensity was 1920.

For CCTGAAGCTCATGCGGAAAACCCACAAAGGGGTGCC, which RUNX1 binding intensity is on record?
Its RUNX1 binding intensity is 828.

How did the RUNX1 binding intensity turn out when AGTGGCAGTGCAGGAAGTGGTTTGTCTGGTACAATC was run?
The RUNX1 binding intensity was 1590.

With GCGAGGAGACAACTTCCTTTTGTGGTCTGACCCTGG as the sequence, how does the RUNX1 binding intensity read?
Its RUNX1 binding intensity is 1970.

Which RUNX1 binding intensity does the source give for GAAATCACATCCTTTTGCAAAACCACAGGTGTTTTG here?
Its RUNX1 binding intensity is 3340.

How did the RUNX1 binding intensity turn out when GGGCAGGAAGGAAGAGGGCTCCTCCCCACAAGCTCT was run?
The RUNX1 binding intensity was 862.

Which RUNX1 binding intensity does the source give for TGGGGCCCGGAAGCGCTGGCGCCTTGCGGCCAGAAG here?
The RUNX1 binding intensity was 952.

For ATTAGAGGTAGAGGAAATACCACATGCAAAGGTTTG, which RUNX1 binding intensity is on record?
Its RUNX1 binding intensity is 863.

With GAAGCTACTCTGGTTTCCTGTGGTTTTCTGAGCACT as the sequence, how does the RUNX1 binding intensity read?
Its RUNX1 binding intensity is 2900.

GACTATGTGCTTCCGGTCTCCAATACCGCAGGAGGG was tested. Which RUNX1 binding intensity did it give?
Its RUNX1 binding intensity is 2690.

Which RUNX1 binding intensity does the source give for TTGTCGGGTATGGGATGTGGGCAGAGAGTATGATGG here?
Its RUNX1 binding intensity is 797.

Which RUNX1 binding intensity does the source give for ATGCCTTCTTCCAGAGGATGTGGTCGCTACTAGTGG here?
The RUNX1 binding intensity was 868.

With GGCTCGGTGCTGCTTCCTGTGTGGTCAGGATCACAG as the sequence, how does the RUNX1 binding intensity read?
Its RUNX1 binding intensity is 1790.

For GACATCTTCCGGTTGCTACAGGTTACGGCGGTTGCT, which RUNX1 binding intensity is on record?
The RUNX1 binding intensity was 1640.

ACCCGGATGTCGTTGGGCAGGAACTGCGGTGAGGGC was tested. Which RUNX1 binding intensity did it give?
Its RUNX1 binding intensity is 1490.

Which RUNX1 binding intensity does the source give for TAGGCAGGCAGGATGTGCCTATAAGCCACATGAATG here?
The RUNX1 binding intensity was 962.

For CCTGTTTCCTGCCATCTGCCCTTCCTTTGTGGTCAA, which RUNX1 binding intensity is on record?
Its RUNX1 binding intensity is 6290.

With ACCCCGGAAGTGTGGGCGCGGCTGCGGTTTAACCCG as the sequence, how does the RUNX1 binding intensity read?
The RUNX1 binding intensity was 8200.

Which RUNX1 binding intensity does the source give for TCCTCCATGCAGGAAAACCTCTGTGGTCTGGGAGCT here?
Its RUNX1 binding intensity is 862.

How did the RUNX1 binding intensity turn out when GAGTTGCTTCCGGCCGTGTTGGTGGTCTGAATTGAG was run?
The RUNX1 binding intensity was 1830.

Which RUNX1 binding intensity does the source give for GTGGCTATGGGAAGTGGGGTGCGGTTTCTGCCGGGG here?
The RUNX1 binding intensity was 1670.

CAGATCTGAAAGGGAAGTGGTTTCAAGAGGGTTCTT was tested. Which RUNX1 binding intensity did it give?
The RUNX1 binding intensity was 865.

TGGCTGTGTCCCGGAAGTGGTCATAAGCTGGGTCCC was tested. Which RUNX1 binding intensity did it give?
The RUNX1 binding intensity was 2470.

Which RUNX1 binding intensity does the source give for CCGCTTCCGGGACGCGAATCGCTCTGCGGCTGCGTC here?
The RUNX1 binding intensity was 2080.

Which RUNX1 binding intensity does the source give for GACAGTCATGTTTCAGGATGTGGTTTTAGCCAAAGG here?
The RUNX1 binding intensity was 1710.

How did the RUNX1 binding intensity turn out when CACTCCCCGAATCCGGTCTGCGGCGCGCTCGGGGCC was run?
Its RUNX1 binding intensity is 1250.

GGCAGCCGATGCATCCTGCGGTGTGTGGCCCTCAGA was tested. Which RUNX1 binding intensity did it give?
The RUNX1 binding intensity was 1040.

GGCCCGGCCGGAAGAAGCCACCTCCCCCGCACGCGT was tested. Which RUNX1 binding intensity did it give?
Its RUNX1 binding intensity is 1240.

Which RUNX1 binding intensity does the source give for TCCCACTGCGACGGAAGCACAGCGGTTAAGATTGCA here?
The RUNX1 binding intensity was 910.

For TTTCCTCGGATTCCCGGATGTGGGTGAGTTCATTTG, which RUNX1 binding intensity is on record?
Its RUNX1 binding intensity is 2000.

With GAAAGCTGCACTATTTCCTGAGGTTAGAGGTTTAAA as the sequence, how does the RUNX1 binding intensity read?
Its RUNX1 binding intensity is 1040.

How did the RUNX1 binding intensity turn out when GACAGAGGAAACTAGGTGTGACAACCACAAACAGCT was run?
The RUNX1 binding intensity was 785.

Which RUNX1 binding intensity does the source give for CTCTGGCAGGAAGCTCTGAGGGCTAAACCACAAAAA here?
The RUNX1 binding intensity was 1820.

Which RUNX1 binding intensity does the source give for CCAGAATGCAGGAAGTGCTGTGGTTTGACTTTGTTT here?
The RUNX1 binding intensity was 1970.

For GGCTTTCCGTTCAAGGATCTTTTTGCGGTCTTTGTC, which RUNX1 binding intensity is on record?
The RUNX1 binding intensity was 3270.

Which RUNX1 binding intensity does the source give for CCCACTTCCTGTCTGCTTCCCTCCACCGCTCAGACC here?
The RUNX1 binding intensity was 4290.

With TGGGGACAGGAAATGTTTACTGCCTGTGGCTTGCTG as the sequence, how does the RUNX1 binding intensity read?
Its RUNX1 binding intensity is 981.

How did the RUNX1 binding intensity turn out when CTCGCGATTCCTCTTCCGCTGCGGTCTCCTTAACAC was run?
The RUNX1 binding intensity was 2170.
